# Only some compounds are listed: those with a hit (about 4.2% of all), similar ones and a draw of the others.
# Sfp inh: qHTS Assay for Inhibitors of Bacillus subtilis Sfp phosphopantetheinyl transferase (PPTase) | 4'-phosphopantetheinyl transferase ffp (Bacillus subtilis), Q9F4F7 | Biochemical Sfp PPTase activity, qHTS | Potency, µM, hits mostly inhibitors | hit rate 3.5% among 310,000 | AID 1490, 2009;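 further: the enzyme is Sfp with the accession as filed and its product quenches rhodamine fluorescence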
#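 Sfp 15 nM + cpd, 15 min RT; start w/ rhodamine-CoA 5 uM, BHQ-2-YbbR 12.5 uM (final); 50 mM Hepes pH 7.6, 10 mM MgCl2, 0.01% NP-40, 0.01% BSA; read 525/598 nm at 0 and 30 min.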
# ALOX12 inh: Primary qHTS assay for inhibitors of human arachidonate 12S-lipoxygenase (ALOX12): Round 2. Polyunsaturated fatty acid lipoxygenase ALOX12 (Homo sapiens), P18054. purified 12hLO, xylenol orange hydroperoxide absorbance. Potency, µM (series often up to 108 µM), usual class: inhibitors. hit rate 1.1% among 580,000. AID 1671190, 2021
# Target sequence (P18054 whole entry, looked up): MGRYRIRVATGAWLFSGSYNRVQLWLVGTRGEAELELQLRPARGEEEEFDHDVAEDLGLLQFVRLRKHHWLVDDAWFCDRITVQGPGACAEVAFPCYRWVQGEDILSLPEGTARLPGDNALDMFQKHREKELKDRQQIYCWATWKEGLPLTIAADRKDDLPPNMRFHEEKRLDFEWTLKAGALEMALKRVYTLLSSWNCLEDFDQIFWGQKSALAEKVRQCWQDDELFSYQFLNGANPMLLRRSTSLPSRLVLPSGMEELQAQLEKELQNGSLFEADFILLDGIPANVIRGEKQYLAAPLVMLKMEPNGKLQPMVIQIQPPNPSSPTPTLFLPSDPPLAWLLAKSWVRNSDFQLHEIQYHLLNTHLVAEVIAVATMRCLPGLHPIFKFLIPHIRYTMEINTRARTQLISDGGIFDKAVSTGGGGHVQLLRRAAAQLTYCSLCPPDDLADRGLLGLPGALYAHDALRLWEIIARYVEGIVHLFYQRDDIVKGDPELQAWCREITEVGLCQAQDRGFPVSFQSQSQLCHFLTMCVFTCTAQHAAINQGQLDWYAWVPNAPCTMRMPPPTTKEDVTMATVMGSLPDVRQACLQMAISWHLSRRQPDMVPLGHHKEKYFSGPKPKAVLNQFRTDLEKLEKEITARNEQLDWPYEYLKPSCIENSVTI
#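 Purified human 12hLO at 150 nM in 25 mM Hepes, 0.01% Triton X-100, pH 7.0, preincubated 15 min at room temperature with compound. Reaction started with 40 uM arachidonic acid, 30 min at room temperature. Hydroperoxide measured by Fe-xylenol orange, 573/405 nm absorbance ratio.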
# PLK1 PBD inh: qHTS for Inhibitors of PLK1-PDB (polo-like kinase 1 - polo-box domain): Primary Screen | Serine/threonine-protein kinase PLK1 (Homo sapiens), P53350 | Plk1 PBD binding of FITC phosphopeptide, fluorescence polarization | AID 720504, 2013 | hit rate 2.8% among 360,000 | Potency, µM, hits mostly inhibitors; further: series mostly up to about 57 µM; nearly all actives have a fitted effect of over 65% in size
# VDR inhibitor: Inhibitors of the vitamin D receptor (VDR): qHTS; Vitamin D3 receptor (Homo sapiens), P11473; VDR-SRC2-3 peptide fluorescence polarization, 2 h; Potency, µM, most hits filed as inhibitors; hit rate 0.93% among 400,000
#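 Measured by FP: displacement of SRC2-3 coactivator peptide from VDR by library compounds, following a two-hour ambient incubation.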
# Numbers stand for hits; - = inactive; ? = inconclusive; . = not tested or not shown; ! = not confirmed by another sample; [ ] = remark or other dose. The call rests on the fitted dose curve; in most records, active means well fitted curve in the direction sought with a large enough effect; inconclusive means small, poorly fitted or top-dose-only effect, or another doubt; inactive means no such curve, though single readings can be large; an effect the other way counts as inactive or inconclusive.
SMILES,Sfp inh,ALOX12 inh,PLK1 PBD inh,VDR inhibitor
Cc1cccc(-n2c(O)c(C=Nc3ccccc3-c3n[nH]c(=S)[nH]c3=O)c3ccccc3c2=O)n1,-,?,27µM,-
COc1cc(C2C(C(=O)c3ccc(C)o3)=C(O)C(=O)N2c2cc(C)on2)ccc1OCc1ccccc1 (stereo not given),-,?,-,-
CC(C)c1ccc(N2CCN(C(=O)c3ccccc3NC(=O)/C=C\C(=O)O)CC2)cc1,79µM,-,-,-
Cc1ccccc1CNS(=O)(=O)c1c(C)[nH]c(C)c1C(=O)N1CCCCC1,-,-,27µM,-
COc1ccc(Cl)c2sc(N(CCN(C)C)C(=O)CCS(=O)(=O)c3ccc(C)cc3)nc12,.,16µM,-,-
CC(=O)c1c(C)[nH]c(C(=O)N2CCCCCC2)c1C,-,-,2.67µM,-
O=c1[nH]n2c(=O)c3c([nH]c2c1N=Nc1cccc(C(F)(F)F)c1)CCCC3,-,?,?,-
CNc1c2cccc(C)c2nc2c(C(=O)NCCN(C)C)cccc12,.,?,17µM,-
O=C(CSc1nccc(=O)[nH]1)c1ccco1,-,-,-,-
S=C(Nc1ccccc1)Nc1nc2ccccc2n1CCOc1ccc(Br)cc1,-,28.2µM,-,-
CN(C)c1ccc(C=c2c3cc(O)ccc3n3c2cc(-c2ccccc2)[n+]3C)cc1,.,?,?,-
N#CCCN1CCN(S(=O)(=O)c2ccc(S(=O)(=O)N3CCCCCC3)cc2)CC1,-,-,-,-
CCOC(=O)C1=C(C)NC(C)=C(C(=O)OCC)C1c1ccc(OC)cc1,-,-,-,-
COc1ccc(CCNC(=S)Nc2ccc(C(C)C)cc2)cc1,?,40µM,-,-
CCOc1cccc(C(=O)c2ccc(O)c(O)c2O)c1,-,.,.,?
COc1ccc(C(C)=NNc2ccc([N+](=O)[O-])cc2S(=O)(=O)Nc2ccccc2C(=O)O)c(OC)c1,.,?,21µM,?
Cc1nn(CN2CCN(Cc3ccccc3)CC2)c(=O)c2ccccc12,.,-,.,.
COc1cccc(N=Nc2c(=O)[nH]n3c(=O)c4c([nH]c23)CCC4)c1,-,-,30µM,-
CC(=O)N1CN(CCCn2ccnc2)Cc2c1sc1c2CCCC1,-,-,?,-
Cc1ccccc1CC(=O)N1CCC2(CC1)NC(=O)N(c1ccccc1)N2,.,1.3µM,.,.
Cc1noc(/C=C/c2ccco2)c1S(=O)(=O)N1CCC(C(=O)N2CCc3ccccc3C2)CC1,56µM,.,-,-
CC(C)CN1C(Nc2ccccc2)=NC[C@@H]1C,-,-,-,-
O=C(Cn1c(CSc2ccccc2)nc2ccccc21)Nc1ccccc1,-,.,.,.
CCC(=O)Nc1ccc2c(c1)C(=O)N(C)C2=O,-,-,-,-
COc1ccc(C(CC(=O)c2ccc3c(c2)OCO3)C(=O)O)cc1OC (stereo not given),.,-,-,.
SMILES,Sfp inh,ALOX12 inh,PLK1 PBD inh,VDR inhibitor
Cc1[nH]c2ccccc2c1C(=O)CSc1ccc(Cl)cc1,-,-,12µM,?
Cc1occc1C(=O)N/N=C/c1ccccc1[N+](=O)[O-],?,-,-,-
C/C(=N\Nc1ccc(Cl)c(C(=O)O)c1)c1ccc(Br)s1,-,?,23.8µM,-
O=C(COC(=O)c1c[nH]c(=O)[nH]c1=O)Nc1ccccc1F,71µM,-,-,-
Cc1cc(N2CCN(C(=O)c3ccco3)CC2)n2nc(C)nc2n1,-,-,-,-
CS(=O)(=O)N1CCN(c2ccc(C(=O)NC34CC5CC(CC(C5)C3)C4)cc2[N+](=O)[O-])CC1,-,-,26.7µM,-
CC1CC(C)CN(C(C(=O)NC2CCCCC2)c2ccnc3ccccc23)C1 (stereo not given),.,?,-,.
Cc1[nH][nH]c(=O)c1C(c1cc(Br)ccc1O)c1c(C)[nH][nH]c1=O,-,-,24µM,?
C=CCNC(=O)C1CC(=O)N(c2ccc(OCC(=O)Nc3ccc(Cl)cc3)cc2)C1 (stereo not given),-,-,?,?
Cc1ccc(C)c(CSc2nnc(-c3cccs3)n2Cc2ccco2)c1,-,-,-,-
O=[S+]([O-])(c1ccccc1)N1CC(Oc2ccc(F)c(F)c2)C1,.,-[6.33 µM],.,.
COc1cc2c(cc1C(=O)N1CCC3(CC(=O)NC3=O)C1)CCC2 (stereo not given),.,-,.,.
CC(C)=CCC1=C(O)c2ccccc2C(=O)C1=O,-,-,.,25.1µM
O=C(CCCCCNC(=S)Nc1ccccc1)C[N+](=O)[O-],-,-,-,-
c1ccc2c(-c3ccn[nH]3)cccc2c1,.,25µM,.,.
O=C(CSc1nnc(-c2ccc(F)cc2)c2ccccc12)Nc1ccccc1,-,-,-,-
CN(Cc1ccccc1)C(=O)c1cnc2c(c1)N(C(=O)CCc1ccccc1)CCC2,.,-,.,.
CC(=O)Nc1ccc(/C=N/Nc2nc3ccccc3[nH]2)cc1,10µM,?,-,-
Cc1cc(CNC(=O)COc2c(F)c(F)cc(F)c2F)c2ccccc2n1,-,-,-,-
CCOc1ccc(/C=N/NC(=O)CSc2n[nH]c(=O)[nH]c2=O)cc1OC,-,-,-,-
Cc1cccc2c(C(=O)O)cc(-c3cccs3)nc12,.,-,.,.
CCOC(=O)c1c(NC(=O)Cn2cnc([N+](=O)[O-])n2)sc(C)c1C,-,-,24µM,-
CCCNC(=S)N1CCC(NC(=O)C2CCCCC2)CC1,-,-,24µM,?
COc1cc(/C=N/NC(=O)c2cccc3ccccc23)cc(OC)c1OC,-,-,30µM,-
Clc1cnc(N/N=C/c2ccco2)c(Cl)c1,79.4µM,-,-,-
SMILES,Sfp inh,ALOX12 inh,PLK1 PBD inh,VDR inhibitor
CCCCCOc1ccc(C(N)C(=O)OCC)cc1 (stereo not given),.,20µM,.,.
COCC(=O)N1CCN(C(C)=O)C[C@@H]1C(=O)N[C@H](Cc1cccnc1)C(=O)OC,.,-,.,.
N[C@H](C(=O)O)c1nn[nH]n1,89µM,-,.,-
NNc1nc2sc3c(c2c(=O)[nH]1)CCc1ccccc1-3,?,35µM,-,?
Cc1ccccc1NC(=S)NC(=O)/C=C/c1ccco1,?,-,21µM,?
CN(Cc1ccccc1)c1ncccc1CNC(=O)CN1CCOC1=O,.,-,.,.
N#C/C(=C\c1cn(Cc2ccccc2F)c2ccccc12)C(N)=O,.,-,.,.
CC1=C(C(=O)Nc2ccccc2F)C(c2cccs2)C2=C(CCCC2=O)N1 (stereo not given),-,-,24µM,?
COc1cc(OC)c2c(-c3ccccc3)cc(=O)oc2c1C(CCN1CCCCC1)c1ccc2c(c1)OCO2 (stereo not given),13µM!,?,-,-

# Bioassay records as filed in PubChem BioAssay.
